We go through eleven molecules from ChEMBL document CHEMBL3988442, “University of Dundee, Small-Polar-MMV Screening Library” (2021).

For some of these results: Entries with a potency or affinity are not part of this list.

Holding throughout (parameters): scale not given: direction of the effect not stated beside the values
Experiment [1] has as its target Protein translocase subunit SecA (Escherichia coli (strain K12)) (UniProt P10408). Description: Assay to Identify E. coli SecA ATPase Inhibitors. In kind it is functional. To be noted: 30 µM.
Experiment [2] addresses T1, Ubiquitin-activating enzyme e1, putative (Leishmania donovani (strain BPK282A1)) (UniProt E9BSI1).
T1 sequence (whole entry): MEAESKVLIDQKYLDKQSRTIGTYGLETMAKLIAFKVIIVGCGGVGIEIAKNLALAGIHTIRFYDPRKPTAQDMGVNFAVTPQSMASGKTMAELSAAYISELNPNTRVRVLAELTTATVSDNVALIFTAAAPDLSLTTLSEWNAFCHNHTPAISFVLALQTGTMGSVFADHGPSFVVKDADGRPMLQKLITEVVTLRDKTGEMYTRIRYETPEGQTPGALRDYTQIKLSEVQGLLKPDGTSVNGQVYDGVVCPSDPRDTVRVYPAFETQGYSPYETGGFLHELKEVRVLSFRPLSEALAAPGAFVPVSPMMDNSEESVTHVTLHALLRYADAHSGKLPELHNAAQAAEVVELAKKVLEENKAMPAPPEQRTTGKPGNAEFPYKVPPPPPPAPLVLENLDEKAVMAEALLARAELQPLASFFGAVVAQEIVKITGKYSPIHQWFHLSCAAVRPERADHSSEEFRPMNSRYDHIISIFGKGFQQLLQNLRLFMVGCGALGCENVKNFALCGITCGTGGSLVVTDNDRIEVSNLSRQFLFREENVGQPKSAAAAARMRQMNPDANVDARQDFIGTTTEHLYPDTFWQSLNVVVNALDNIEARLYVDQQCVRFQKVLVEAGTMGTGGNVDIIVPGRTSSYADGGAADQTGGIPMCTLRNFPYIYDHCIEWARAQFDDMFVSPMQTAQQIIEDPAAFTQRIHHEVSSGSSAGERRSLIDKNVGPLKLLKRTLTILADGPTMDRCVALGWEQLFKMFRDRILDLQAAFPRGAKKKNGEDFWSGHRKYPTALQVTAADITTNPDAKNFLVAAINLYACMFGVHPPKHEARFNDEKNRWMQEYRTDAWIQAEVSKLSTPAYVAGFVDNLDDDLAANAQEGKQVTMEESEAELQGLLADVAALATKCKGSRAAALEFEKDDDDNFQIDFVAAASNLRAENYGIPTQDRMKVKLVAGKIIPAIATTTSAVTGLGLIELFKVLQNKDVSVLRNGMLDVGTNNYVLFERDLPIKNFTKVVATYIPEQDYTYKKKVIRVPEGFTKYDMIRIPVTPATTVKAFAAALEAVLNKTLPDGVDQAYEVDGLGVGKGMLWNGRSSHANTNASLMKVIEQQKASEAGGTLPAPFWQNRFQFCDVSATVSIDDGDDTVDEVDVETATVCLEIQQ
Description: Leishmania donovani Ubiquitin Activating Enzyme (LdE1). In kind it is functional. To be noted: 30 µM.

The target in experiment [3] is AMP-activated protein kinase, AMPK (Homo sapiens) (UniProt P54646+O43741+P54619+Q9UGJ0+Q9Y478+Q13131+Q9UGI9). Description: AMP-dependent Kinase enzyme assay. An in vitro enzyme assay that detects ADP turnover that is directly proportional to AMPK activity. This uses naive AMPK that is activated during the assay with MK-8722. In kind it is functional. To be noted: 30 µM.

For experiment [4], the target named is Sialic acid-binding Ig-like lectin 9 (Homo sapiens) (UniProt Q9Y336). Description: Hs-Siglec9 ALPHAscreen SOP 20170721. As to conditions: 10 µM. A general note: Bead proximity is the source of the signal in Alpha formats.
Sialic acid-binding Ig-like lectin 9 (Homo sapiens), sequence (Q9Y336 whole entry): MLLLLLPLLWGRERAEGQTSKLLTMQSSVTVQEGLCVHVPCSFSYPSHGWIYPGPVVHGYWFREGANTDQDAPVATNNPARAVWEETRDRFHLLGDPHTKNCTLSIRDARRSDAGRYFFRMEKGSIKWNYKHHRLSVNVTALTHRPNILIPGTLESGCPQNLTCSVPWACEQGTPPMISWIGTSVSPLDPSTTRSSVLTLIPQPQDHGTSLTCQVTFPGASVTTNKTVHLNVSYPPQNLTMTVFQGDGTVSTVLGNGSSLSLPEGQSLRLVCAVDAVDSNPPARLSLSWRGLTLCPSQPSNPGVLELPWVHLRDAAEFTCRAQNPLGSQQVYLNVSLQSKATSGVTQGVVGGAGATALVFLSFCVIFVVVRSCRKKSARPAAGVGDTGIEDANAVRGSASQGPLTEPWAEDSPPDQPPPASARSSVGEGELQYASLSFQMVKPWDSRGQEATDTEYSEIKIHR
For a further experiment, the system named is Trypanosoma cruzi. Description: Trypanosoma cruzi phosphomannomutase and mannose-1-phosphate guanylyltransferase assay. The class given is functional. As to conditions: 10 µM.
The target of experiment [5] is T2, Arginase-2, mitochondrial (Homo sapiens) (UniProt P78540).
T2 sequence (whole entry): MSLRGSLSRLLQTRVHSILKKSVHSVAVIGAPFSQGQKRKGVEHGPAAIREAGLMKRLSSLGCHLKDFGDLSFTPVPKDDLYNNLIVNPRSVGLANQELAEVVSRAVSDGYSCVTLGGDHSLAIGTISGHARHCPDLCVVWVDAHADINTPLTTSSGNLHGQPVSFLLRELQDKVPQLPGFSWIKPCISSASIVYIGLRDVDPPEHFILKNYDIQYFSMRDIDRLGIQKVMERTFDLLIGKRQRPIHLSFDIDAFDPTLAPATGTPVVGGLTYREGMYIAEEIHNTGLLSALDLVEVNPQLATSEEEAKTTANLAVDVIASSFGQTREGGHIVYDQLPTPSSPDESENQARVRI
Description: in vitro enzyme assay to detect the production of urea directly proportional to the activity of Arginase II. Also: in the data most compounds retested in dose-response had high values. The class given is functional. To be noted: 33.3 µM.

The target of experiment [6] is T3, Proteasome subunit beta (Trypanosoma cruzi) (UniProt O96673).
T3 sequence (whole entry): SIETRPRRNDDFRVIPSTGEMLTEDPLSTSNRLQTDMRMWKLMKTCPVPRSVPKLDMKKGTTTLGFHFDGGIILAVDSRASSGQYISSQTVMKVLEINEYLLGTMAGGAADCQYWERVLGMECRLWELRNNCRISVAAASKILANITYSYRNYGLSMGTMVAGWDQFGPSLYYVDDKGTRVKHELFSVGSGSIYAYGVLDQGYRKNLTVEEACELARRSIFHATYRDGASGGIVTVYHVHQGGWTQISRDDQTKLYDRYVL
Description: Trypanosoma cruzi proteasome chymotrypsin-like activity (TcProtChymo) assay. Also: in the data most compounds retested in dose-response had high values. The class given is functional. To be noted: 9.37 µM.

The species named for another experiment is Homo sapiens. Description: To identify inhibition of the IFN signalling (Jak-Stat) pathway via expression of an eGFP reporter gene under the control of an IFN-stimulated response element (ISRE) containing MxA promoter. In kind it is functional. As to conditions: 30 µM. Background: A reporter such as luciferase makes a cellular process visible.
Experiment [7] deals with T4, Tyrosyl-tRNA synthetase, putative (Trypanosoma cruzi (strain CL Brener)) (UniProt Q4DSP6).
T4 sequence (whole entry): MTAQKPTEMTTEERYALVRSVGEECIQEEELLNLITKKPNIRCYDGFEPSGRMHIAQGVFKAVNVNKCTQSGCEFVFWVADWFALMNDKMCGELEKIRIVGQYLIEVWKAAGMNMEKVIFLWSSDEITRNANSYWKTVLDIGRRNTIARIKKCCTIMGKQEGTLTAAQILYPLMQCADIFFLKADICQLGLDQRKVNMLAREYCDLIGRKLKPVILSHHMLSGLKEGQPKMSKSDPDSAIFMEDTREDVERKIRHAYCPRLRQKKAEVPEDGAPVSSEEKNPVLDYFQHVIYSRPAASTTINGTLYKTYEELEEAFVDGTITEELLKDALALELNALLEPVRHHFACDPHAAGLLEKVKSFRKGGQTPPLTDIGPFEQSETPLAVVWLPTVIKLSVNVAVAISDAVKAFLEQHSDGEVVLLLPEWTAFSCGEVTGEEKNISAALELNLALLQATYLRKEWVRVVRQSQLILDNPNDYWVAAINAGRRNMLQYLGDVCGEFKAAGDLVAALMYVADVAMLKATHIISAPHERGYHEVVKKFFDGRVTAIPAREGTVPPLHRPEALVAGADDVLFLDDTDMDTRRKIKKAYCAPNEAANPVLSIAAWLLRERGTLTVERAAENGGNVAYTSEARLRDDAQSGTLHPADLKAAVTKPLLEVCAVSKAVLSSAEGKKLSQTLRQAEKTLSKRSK
Description: Trypanosoma cruzi tyrosyl tRNA synthetase (TcYRS) _High Tyrosine SOP. Also: in the data most compounds retested in dose-response had high values. As to conditions: 30 µM. In kind it is functional.

Experiment [8] concerns the target T4, Tyrosyl-tRNA synthetase, putative (Trypanosoma cruzi (strain CL Brener)). Description: Trypanosoma cruzi tyrosyl tRNA synthetase (TcYRS) SOP. The class given is functional. As to conditions: 30 µM.
For experiment [9], the target named is Chromo domain-containing protein 1 (Saccharomyces cerevisiae (strain ATCC 204508 / S288c) (Baker's yeast)) (UniProt P32657). Description: ScCHD-1 Enzyme Inhibition Assay. Also: in the data most compounds retested in dose-response had high values. The class given is functional. As to conditions: 30 µM.
Chromo domain-containing protein 1 (Saccharomyces cerevisiae (strain ATCC 204508 / S288c) (Baker's yeast)), sequence (P32657 whole entry, the tested form may be a part): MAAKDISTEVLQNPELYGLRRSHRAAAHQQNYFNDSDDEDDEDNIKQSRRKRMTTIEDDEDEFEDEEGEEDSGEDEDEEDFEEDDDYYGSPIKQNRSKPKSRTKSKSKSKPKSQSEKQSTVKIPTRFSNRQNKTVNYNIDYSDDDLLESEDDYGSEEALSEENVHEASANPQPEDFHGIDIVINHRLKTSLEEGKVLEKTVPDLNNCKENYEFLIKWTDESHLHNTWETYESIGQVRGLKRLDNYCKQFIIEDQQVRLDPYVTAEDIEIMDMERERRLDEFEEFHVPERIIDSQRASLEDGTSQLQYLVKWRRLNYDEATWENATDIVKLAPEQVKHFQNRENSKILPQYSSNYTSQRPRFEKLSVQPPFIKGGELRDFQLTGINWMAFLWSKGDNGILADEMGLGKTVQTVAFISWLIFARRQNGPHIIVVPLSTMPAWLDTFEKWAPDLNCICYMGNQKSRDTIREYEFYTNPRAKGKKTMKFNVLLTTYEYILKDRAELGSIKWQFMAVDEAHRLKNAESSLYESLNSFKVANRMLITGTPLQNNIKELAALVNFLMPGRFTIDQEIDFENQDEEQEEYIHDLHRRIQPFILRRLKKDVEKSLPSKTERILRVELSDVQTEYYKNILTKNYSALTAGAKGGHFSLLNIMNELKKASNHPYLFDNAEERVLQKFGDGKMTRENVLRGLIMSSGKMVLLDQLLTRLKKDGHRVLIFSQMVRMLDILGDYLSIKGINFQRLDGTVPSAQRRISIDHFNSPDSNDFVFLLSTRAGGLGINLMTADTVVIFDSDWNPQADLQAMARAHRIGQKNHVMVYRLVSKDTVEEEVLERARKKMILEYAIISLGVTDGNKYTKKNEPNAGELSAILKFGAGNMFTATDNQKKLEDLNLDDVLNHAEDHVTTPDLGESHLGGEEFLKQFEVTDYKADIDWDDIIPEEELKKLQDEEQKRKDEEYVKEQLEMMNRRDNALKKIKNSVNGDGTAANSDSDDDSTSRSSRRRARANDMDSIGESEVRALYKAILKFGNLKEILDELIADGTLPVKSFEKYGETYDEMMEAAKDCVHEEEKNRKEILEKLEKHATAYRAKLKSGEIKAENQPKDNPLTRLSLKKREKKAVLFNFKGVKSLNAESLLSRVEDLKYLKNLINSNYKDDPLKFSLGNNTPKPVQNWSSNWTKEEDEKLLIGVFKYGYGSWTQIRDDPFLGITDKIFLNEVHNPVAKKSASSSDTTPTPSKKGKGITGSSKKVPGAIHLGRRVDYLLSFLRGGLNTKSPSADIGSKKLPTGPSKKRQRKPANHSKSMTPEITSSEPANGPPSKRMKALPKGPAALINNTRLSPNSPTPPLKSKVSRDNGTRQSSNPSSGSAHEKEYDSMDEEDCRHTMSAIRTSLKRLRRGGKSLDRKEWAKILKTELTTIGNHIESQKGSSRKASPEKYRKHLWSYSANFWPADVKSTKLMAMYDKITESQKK

Protein translocase subunit SecA (Escherichia coli (strain K12)), sequence (P10408 whole entry): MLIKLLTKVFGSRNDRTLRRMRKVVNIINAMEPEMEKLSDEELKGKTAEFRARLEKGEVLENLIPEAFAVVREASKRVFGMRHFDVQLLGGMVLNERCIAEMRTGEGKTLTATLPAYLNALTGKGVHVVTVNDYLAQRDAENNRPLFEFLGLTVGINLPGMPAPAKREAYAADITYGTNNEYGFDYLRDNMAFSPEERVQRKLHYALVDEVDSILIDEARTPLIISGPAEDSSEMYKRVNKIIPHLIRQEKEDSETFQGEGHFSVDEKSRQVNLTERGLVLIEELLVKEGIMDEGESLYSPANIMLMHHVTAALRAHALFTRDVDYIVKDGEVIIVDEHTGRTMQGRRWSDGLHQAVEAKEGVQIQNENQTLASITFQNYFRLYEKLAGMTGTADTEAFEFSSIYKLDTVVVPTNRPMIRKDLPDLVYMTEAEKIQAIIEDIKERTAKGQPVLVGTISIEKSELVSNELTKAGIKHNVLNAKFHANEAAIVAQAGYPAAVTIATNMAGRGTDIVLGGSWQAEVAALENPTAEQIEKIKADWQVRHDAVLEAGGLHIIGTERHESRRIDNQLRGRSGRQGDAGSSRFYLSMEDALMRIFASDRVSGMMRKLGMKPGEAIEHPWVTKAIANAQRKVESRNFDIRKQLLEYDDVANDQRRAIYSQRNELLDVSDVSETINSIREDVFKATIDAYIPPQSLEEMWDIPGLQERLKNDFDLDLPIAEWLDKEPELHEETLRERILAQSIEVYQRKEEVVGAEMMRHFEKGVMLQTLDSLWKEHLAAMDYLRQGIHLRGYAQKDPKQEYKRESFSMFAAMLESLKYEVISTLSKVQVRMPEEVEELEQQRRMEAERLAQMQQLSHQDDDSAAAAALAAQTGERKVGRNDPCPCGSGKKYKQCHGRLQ

Take `CC(C)(C)c1cnc(CN2CCCC2Cn2cccn2)o1` (stereo unspecified): the Percent Effect in experiment [1] is -0.386%; in [2] it was 0%; in experiment [3], 6.71%; in [4] it was -3.67%; in the experiment on Trypanosoma cruzi it was 5.19%; in [5] it was -0.38%. The Percent Effect is 5.16% in [6]; -9.18% in the experiment filed under Homo sapiens; 2.46% in experiment [7]; 3.8% in experiment [8]; -4.77% in experiment [9].

As for `COc1ccc(Cl)cc1C(=O)N1CCCC(n2nc(C)nc2C)C1` (stereo unspecified), the Percent Effect in [1] was -3.26%; in [2], 0%; in experiment [3], 9.49%; in [4], -8.91%; with Trypanosoma cruzi, -6.33%; in [5], -3.8%. The Percent Effect was -4.5% in experiment [6]; 16.6% in the experiment filed under Homo sapiens; -2.46% in [7]; -3.8% in [8]; 2.53% in experiment [9].

Regarding `CN(C)c1cc(C(=O)NCCc2n[nH]c(=O)[nH]2)ccn1`, the Percent Effect was -2.65% in experiment [1]; 2.63% in [2]; 5.52% in experiment [3]; 7.32% in [4]; -0.487% with Trypanosoma cruzi; 4.73% in experiment [5]. Besides, the Percent Effect was 7.38% in experiment [6]; 5.92% in the experiment listed under Homo sapiens; 3.19% in experiment [7]; 5.2% in experiment [8]; -2.56% in experiment [9].

Turning to `Cc1nocc1C(=O)N1CCc2c(CN(C)C(C)C)n[nH]c2C1`, the Percent Effect was 1.54% in experiment [1]; 11% in experiment [2]; -4.98% in experiment [3]; 8.21% in experiment [4]; 3.77% in the experiment on Trypanosoma cruzi; -0.798% in [5]. For the same molecule, the Percent Effect in experiment [6] is 20.3%; in the experiment filed under Homo sapiens, 21%; in experiment [7] it was 5.21%; in experiment [8], 13.6%; in [9], -3.84%.

In the case of `Cc1ccc(C)c(-c2csc(N)c2C#N)c1`, the Percent Effect is -2.81% in experiment [1]; -1.33% in experiment [2]; -2.97% in experiment [3]; 7.24% in experiment [4]; 0.589% in the experiment on Trypanosoma cruzi; -10% in experiment [5]. Moreover, the Percent Effect is 4.99% in [6]; 14.2% in the experiment filed under Homo sapiens; -12.7% in experiment [7]; -12.8% in [8]; 2.05% in [9].

For the molecule `NCc1cnn(-c2ccccc2C(=O)NCCCn2ccnc2)c1`, the Percent Effect in [1] is -3.74%; in experiment [2], 6.76%; in [3], 9.61%; in experiment [4], -1.25%; with Trypanosoma cruzi, -3.16%; in experiment [5] it was -1.16%. The Percent Effect in experiment [6] is 0.312%; in the experiment listed under Homo sapiens, 4.01%; in experiment [7], 7.53%; in experiment [8], 11.7%; in [9], -2.44%.

For `O=C(c1ccc2c(c1)COC2)N1CCN(CC2CC2)CC1`, the Percent Effect is -2.51% in experiment [1]; 5.06% in [2]; -1.47% in experiment [3]; 8.43% in experiment [4]; -0.283% in the experiment on Trypanosoma cruzi; -1.52% in experiment [5]. In addition, the Percent Effect is -2.21% in [6]; 0.542% in the experiment filed under Homo sapiens; 4.43% in [7]; -1.27% in experiment [8]; 1.49% in [9].

`Cc1csc(CNC(=O)NCCc2ccc3c(c2)OCCO3)n1`: the Percent Effect is -5.64% in [1]; 13% in [2]; -2.69% in experiment [3]; -16.2% in experiment [4]; 7.93% with Trypanosoma cruzi; -3.58% in experiment [5]. For the same molecule, the Percent Effect in experiment [6] is 13.5%; in the experiment listed under Homo sapiens, 8.98%; in [7], 4.76%; in [8] it was 23.5%; in experiment [9], -17.6%.

As to `CC(Oc1ccccc1C(F)(F)F)C(=O)NCCC(=O)N(C)C` (stereo unspecified), the Percent Effect was -4.14% in [1]; 8.11% in [2]; -2.52% in [3]; 6.01% in [4]; 2.93% in the experiment on Trypanosoma cruzi; 26.2% in [5]. Further, the Percent Effect was 3.47% in experiment [6]; -11.3% in the experiment listed under Homo sapiens; 4.95% in experiment [7]; 13.4% in experiment [8]; -4% in [9].

As to `Cn1cc(CN2CCCN(C(=O)c3cc(Cl)cn3C)CC2)cn1`, the Percent Effect in experiment [1] was -2.96%; in experiment [2], 13.2%; in experiment [3], -8.7%; in experiment [4] it was -2.03%; with Trypanosoma cruzi, -6.39%; in experiment [5], -3.45%. Besides, the Percent Effect in experiment [6] is 20.6%; in the experiment filed under Homo sapiens, 28%; in experiment [7], 1.47%; in [8] it was 7.32%; in experiment [9] it was -9.82%.

With `Cc1cc(C[C@@H]2COC[C@H]2NCc2ccccc2C(F)(F)F)on1`, the Percent Effect is -5.6% in [1]; 4.05% in experiment [2]; -0.353% in experiment [3]; 6.23% in [4]; 1.58% in the experiment with Trypanosoma cruzi; 0.232% in experiment [5]. Further, the Percent Effect is 14% in experiment [6]; 5.54% in the experiment listed under Homo sapiens; 3.23% in experiment [7]; 11.7% in experiment [8]; -18.2% in experiment [9].
